In the supplement of paper PMC8728848:
Many of the other results were omitted from the sample, so the strongest signals are more common in it than they were.

How the values were obtained:
Assay in all cases: glycan array binding signal (z-score within array); higher = stronger binding
Settings in all cases: glycan notation: IUPAC condensed, linker removed; mutation: R144S
[1] = molecular target: Fuc(a1-2)Gal(b1-3)GlcNAc(b1-3)[Fuc(a1-3)[Gal(b1-4)]GlcNAc(b1-6)]Gal(b1-4)Glc
Procedure, shortened: (§1)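 Arrays were curated from the Consortium for Functional Glycomics database, 3228 in total, and kept only where the protein sequence was available. Binding is expressed as a within-array Z-score. This score was averaged across arrays of the same protein sequence at different concentrations or buffers and across linkers, and negative values can be read as non-binding.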

[2] = molecular target: Fuc(a1-2)Gal(b1-4)Glc6S
Procedure, shortened: as §1

[3] = molecular target: Fuc(a1-2)Gal(b1-4)GlcNAc6S
Procedure, shortened: as §1

[4] = molecular target: Fuc(a1-2)Gal(b1-4)[Fuc(a1-3)]GlcNAc(b1-3)Gal(b1-4)[Fuc(a1-3)]GlcNAc
Procedure, shortened: as §1

[5] = molecular target: Fuc(a1-2)[Gal(a1-3)]Gal(b1-3)GlcNAc(b1-2)Man(a1-3)[Fuc(a1-2)[Gal(a1-3)]Gal(b1-3)GlcNAc(b1-2)Man(a1-6)]Man(b1-4)GlcNAc(b1-4)GlcNAc
Procedure, shortened: as §1

[6] = molecular target: Fuc(a1-2)[Gal(a1-3)]Gal(b1-4)GlcNAc(b1-2)Man(a1-3)[Fuc(a1-2)[Gal(a1-3)]Gal(b1-4)GlcNAc(b1-2)Man(a1-6)]Man(b1-4)GlcNAc(b1-4)GlcNAc
Procedure, shortened: as §1

[7] = molecular target: Fuc(a1-2)[GalNAc(a1-3)]Gal(b1-3)GlcNAc(b1-2)Man(a1-3)[Fuc(a1-2)[GalNAc(a1-3)]Gal(b1-3)GlcNAc(b1-2)Man(a1-6)]Man(b1-4)GlcNAc(b1-4)GlcNAc
Procedure, shortened: as §1

[8] = molecular target: Fuc(a1-2)[GalNAc(a1-3)]Gal(b1-4)GlcNAc(b1-2)Man(a1-3)[Fuc(a1-2)[GalNAc(a1-3)]Gal(b1-4)GlcNAc(b1-2)Man(a1-6)]Man(b1-4)GlcNAc(b1-4)GlcNAc
Procedure, shortened: as §1

[9] = molecular target: Fuc(a1-2)[GalNAc(a1-3)]Gal(b1-4)GlcNAc(b1-3)Gal(b1-4)GlcNAc(b1-3)Gal(b1-4)GlcNAc
Procedure, shortened: as §1

[10] = molecular target: Fuc(a1-2)[GalNAc(a1-3)]Gal(b1-4)[Fuc(a1-3)]GlcNAc
Procedure, shortened: as §1

[11] = molecular target: Fuc(a1-3)[Gal3S(b1-4)]GlcNAc
Procedure, shortened: as §1

[12] = molecular target: Gal(a1-4)Gal(b1-3)GlcNAc(b1-2)Man(a1-3)[Gal(a1-4)Gal(b1-3)GlcNAc(b1-2)Man(a1-6)]Man(b1-4)GlcNAc(b1-4)GlcNAc
Procedure, shortened: as §1

[13] = molecular target: Gal(a1-4)Gal(b1-4)Glc
Procedure, shortened: as §1

[14] = molecular target: Gal(b1-3)GalNAc(a1-3)[Fuc(a1-2)]Gal(b1-4)GlcNAc
Procedure, shortened: as §1

[15] = molecular target: Gal(b1-3)GlcNAc(b1-3)Gal(b1-4)GlcNAc(b1-6)[Gal(b1-3)GlcNAc(b1-3)]Gal(b1-4)Glc
Procedure, shortened: as §1

[16] = molecular target: Gal(b1-3)[Fuc(a1-4)]GlcNAc(b1-3)Gal(b1-4)[Fuc(a1-3)]GlcNAc
Procedure, shortened: as §1

[17] = molecular target: Gal(b1-3)[Neu5Ac(a2-6)]GalNAc
Procedure, shortened: as §1

[18] = molecular target: Gal(b1-4)GalNAc(a1-3)[Fuc(a1-2)]Gal(b1-4)GlcNAc
Procedure, shortened: as §1

[19] = molecular target: Gal(b1-4)GlcNAc(b1-3)[Gal(b1-4)GlcNAc(b1-6)]Gal(b1-4)GlcNAc
Procedure, shortened: as §1

[20] = molecular target: Gal3S(b1-4)GlcNAc6S
Procedure, shortened: as §1

[21] = molecular target: GalNAc(a1-3)Gal
Procedure, shortened: as §1

[22] = molecular target: GalNAc(b1-3)Gal(a1-4)Gal(b1-4)GlcNAc(b1-3)Gal(b1-4)Glc
Procedure, shortened: as §1

[23] = molecular target: GalNAc(b1-3)GalNAc
Procedure, shortened: as §1

[24] = molecular target: GlcNAc(a1-4)Gal(b1-4)GlcNAc(b1-3)Gal(b1-4)Glc
Procedure, shortened: as §1

[25] = molecular target: GlcNAc(b1-2)[GlcNAc(b1-4)]Man(a1-3)[GlcNAc(b1-2)Man(a1-6)]Man(b1-4)GlcNAc(b1-4)GlcNAc
Procedure, shortened: as §1

[26] = molecular target: GlcNAc(b1-3)Gal(b1-3)GalNAc
Procedure, shortened: as §1

[27] = molecular target: GlcNAc(b1-3)Gal(b1-4)Glc
Procedure, shortened: as §1

[28] = molecular target: GlcNAc(b1-3)Gal(b1-4)GlcNAc
Procedure, shortened: as §1

[29] = molecular target: Man(a1-3)[Man(a1-6)]Man
Procedure, shortened: as §1

[30] = molecular target: Neu5Ac(a2-3)Gal(b1-4)GlcNAc6S
Procedure, shortened: as §1

[31] = molecular target: Neu5Ac(a2-3)Gal(b1-4)[Fuc(a1-3)]GlcNAc(b1-6)[Neu5Ac(a2-3)Gal(b1-3)]GalNAc
Procedure, shortened: as §1

[32] = molecular target: Neu5Ac(a2-3)GalNAc(b1-4)GlcNAc
Procedure, shortened: as §1

[33] = molecular target: Neu5Ac(a2-6)GalNAc
Procedure, shortened: as §1

[34] = molecular target: Neu5Gc(a2-3)Gal(b1-3)GlcNAc
Procedure, shortened: as §1

[35] = molecular target: Neu5Gc(b2-6)Gal(b1-4)GlcNAc
Procedure, shortened: as §1

B1: Gal 3 (Homo sapiens), P17931 (protein)
chain: MADNFSLHDALSGSGNPNPQGWPGAWGNQPAGAGGYPGASYPGAYPGQAPPGAYPGQAPPGAYHGAPGAYPGAPAPGVYPGPPSGPGAYPSSGQPSAPGAYPATGPYGAPAGPLIVPYNLPLPGGVVPRMLITILGTVKPNANSILDFQRGNDVAFHFNPRFNENNRRVIVCNTKLDNNWGREERQSVFPFESGKPFKIQVLVEPDHFKVAVNDAHLLQYNHRVKKLNEISKLGISGDIDLTSASYTMI
- glycan array binding signal (z-score) [1]: 0.343
- glycan array binding signal (z-score) [2]: -0.313
- glycan array binding signal (z-score) [3]: 0.788
- glycan array binding signal (z-score) [4]: -0.357
- glycan array binding signal (z-score) [5]: 4.81
- glycan array binding signal (z-score) [6]: 5.46
- glycan array binding signal (z-score) [7]: 6.11
- glycan array binding signal (z-score) [8]: 5.95
- glycan array binding signal (z-score) [9]: 4.99
- glycan array binding signal (z-score) [10]: -0.356
- glycan array binding signal (z-score) [11]: -0.359
- glycan array binding signal (z-score) [12]: -0.361
- glycan array binding signal (z-score) [13]: -0.359
- glycan array binding signal (z-score) [14]: 4.94
- glycan array binding signal (z-score) [15]: 0.34
- glycan array binding signal (z-score) [16]: -0.357
- glycan array binding signal (z-score) [17]: -0.352
- glycan array binding signal (z-score) [18]: 5.09
- glycan array binding signal (z-score) [19]: 1.2
- glycan array binding signal (z-score) [20]: -0.288
- glycan array binding signal (z-score) [21]: -0.354
- glycan array binding signal (z-score) [22]: 0.182
- glycan array binding signal (z-score) [23]: -0.354
- glycan array binding signal (z-score) [24]: -0.356
- glycan array binding signal (z-score) [25]: -0.341
- glycan array binding signal (z-score) [26]: -0.356
- glycan array binding signal (z-score) [27]: -0.36
- glycan array binding signal (z-score) [28]: -0.358
- glycan array binding signal (z-score) [29]: -0.354
- glycan array binding signal (z-score) [30]: -0.365
- glycan array binding signal (z-score) [31]: -0.352
- glycan array binding signal (z-score) [32]: -0.363
- glycan array binding signal (z-score) [33]: -0.364
- glycan array binding signal (z-score) [34]: -0.363
- glycan array binding signal (z-score) [35]: -0.358
